From PubChem BioAssay AID463173 (ICCB-Longwood Screening Facility, Harvard Medical School, 2010)
The campaign covered roughly 52,000 compounds. About 4,300 (8.3%) were called active. Rule as the data show it: active = survival mostly below about 52% (no sharp cut-off); inactive = mostly above about 56%. What follows is part of a selection rich in actives, with near analogues and random picks from the rest.

The compounds below were run on DeltatarO mutant (assay: S. aureus survival, RN4220 and DeltatarO strains – OD600, teichoic acid synthesis inhibitors, primary screen (AID 463173)). Conditions: S. aureus RN4220 wild type/DeltatarO growth, OD600, 18 h, stronger effect = lower value, screened at 18.75 µg/mL (by protocol).

Compound	survival
CCOc1ccc(Nc2nc(Nc3ccc(OCC)cc3)nc(N3CCOCC3)n2)cc1	44% (active)
Cc1ccc2nc(NC(=O)c3ccc(S(=O)(=O)N4CCC(C)CC4)cc3)sc2c1	93% (inactive)
Cc1ccc(CNC(=O)CCCCn2c(=O)c3ccccc3n(Cc3ccc(Cl)cc3)c2=O)cc1	105% (inactive)
CCOc1cccc2sc(N3CCN(C(=O)C(C)(C)C)CC3)nc12	77% (inactive)
O=C1CS/C(=N/c2nc(-c3ccccc3)cs2)N1	83% (inactive)
CCc1ccc(CNC(=O)c2cc3c(=O)oc4ccc(C)cc4c3s2)cc1	82% (inactive)
O=C(COc1cccc(-n2cnnn2)c1)NC1CCCCC1	83% (inactive)
CS(=O)(=O)Nc1ccccc1C(=O)O	81% (inactive)
CCOC(=O)c1c(C)sc(-c2c(-c3ccc(OC)c(F)c3)[nH]c3c2c(=O)[nH]c(=O)n3C)c1O	117% (inactive)
Cc1ccccc1CSc1nnc2[nH]c(=O)cc(C)n12	84% (inactive)
Cc1ccc(C)c(N2CCN(C(=O)NCc3noc4ccccc34)CC2)c1	51% (inactive)
Cc1cc(C)c(NC(=O)Cn2ccn(-c3cccc(Cl)c3)c(=O)c2=O)c(C)c1	57% (inactive)
CN(Cc1ccccc1)S(=O)(=O)c1cc(Br)cc2c1N(C(=O)C1CC1)CC2	34% (active)
Cc1cc(C)n(C(C)CC(=O)Nc2cccc(C#N)c2)n1 (stereo not drawn)	78% (inactive)
CCCc1c(O)nc(SCC(=O)N2CCCCC2)[nH]c1=O	69% (inactive)
CC(C)CC(=O)Nc1nnc(S(=O)(=O)N(CC(C)C)c2ccccc2)s1	111% (inactive)
COc1ccc(Cl)cc1NC(=O)Cn1cc(S(=O)(=O)Cc2cccc(Cl)c2)c2ccccc21	83% (inactive)
CCOc1nc(-c2ccccc2)ccc1-c1noc(-c2ccc(C)cc2)n1	110% (inactive)
Cc1cc(C)cc(Nc2cc(-c3ccccc3)nc(C)n2)c1	8% (active)
CC1CCCCN1C(=O)CSc1nc(C2CC2)nc2ccccc12 (stereo not drawn)	82% (inactive)
Cc1cccc(Cn2cc(C(=O)Nc3cc(F)ccc3F)ccc2=O)c1	74% (inactive)
COc1cc(NC(=O)Cn2cnc3c2c(=O)n(C)c(=O)n3C)c(OC)cc1Cl	65% (inactive)
COc1cc(C(=O)Nc2ccc3oc(-c4ccccc4)nc3c2)cc(OC)c1OC	51% (inactive)
COc1ccc(NC(=O)N(Cc2ccco2)C2CCN(C(C)=O)CC2)c(OC)c1	88% (inactive)
CCCSc1ncc(Cl)c(C(=O)Nc2c(C(=O)Nc3ccc(C)cc3)oc3ccccc23)n1	62% (inactive)
Cc1ccccc1C(=O)Nc1cccc(C(=O)OCc2cc(=O)n3c(C)csc3n2)c1	87% (inactive)
CC(C)c1ccc(NC(=O)N2c3ccccc3Sc3ccccc32)cc1	6% (active)

Compound	survival
COc1ccc2nc(NC(=O)c3nc(S(=O)(=O)Cc4ccccc4F)ncc3Cl)sc2c1	61% (inactive)
Cc1nn(C)c(C)c1S(=O)(=O)N(CC(=O)N1CCN(c2ccccc2)CC1)c1ccc(C(C)C)cc1	79% (inactive)
CCCNC(=O)N1[C@H](c2cccs2)[C@@H](C)C(=O)[C@@H](C)[C@@H]1c1cccs1	107% (inactive)
O=C(c1cn(CCOc2ccc(Cl)cc2)c2ccccc12)C1CCCCC1	14% (active)
COc1ccc(CCNC(=O)c2ccc3c(c2)CCN3S(=O)(=O)c2ccccc2)cc1OC	88% (inactive)
O=C(/C=C/c1ccccc1)Nc1nc2n(n1)C(c1ccc(F)cc1)C=C(c1ccccc1)N2 (stereo not drawn)	44% (active)
COc1ccc(C)cc1NS(=O)(=O)c1ccc2c(c1)[C@H]1C=CC[C@H]1[C@@H](c1cccc(Cl)c1)N2	57% (inactive)
COc1ccccc1Cc1nc2ccccc2[nH]c1=O	54% (inactive)
O=C1C2=C(Nc3ccccc3SC2c2c(F)cccc2Cl)c2ccccc21 (stereo not drawn)	94% (inactive)
Cc1ccc2c(c1)N(CC(=O)Nc1ccccc1C(F)(F)F)C(=O)c1cccnc1O2	100% (inactive)
Cc1ccc(S(=O)(=O)c2nc(-c3cccs3)oc2SC(C)C)cc1	66% (inactive)
CCCOC(=O)c1ccc(Nc2c(C(=O)OCC)cnc3c(C)cc(Cl)cc23)cc1	11% (active)
CCOc1ccccc1NC(=O)c1cc2c(=O)[nH]c3ccccc3c2s1	60% (inactive)
COc1cccc(NC(=O)C2CCCN(c3nnc(-n4c(C)ccc4C)s3)C2)c1 (stereo not drawn)	79% (inactive)
COc1ccc(NC(=O)CCn2nc(-c3ccc(Cl)cc3)c3ccccc3c2=O)cc1	76% (inactive)
CC(=O)c1cc(-c2ccc(F)cc2)n(CCC(=O)NCc2ccccc2C)c1C	81% (inactive)
COc1ccc(NC(=O)c2c(NC(=O)c3cccc(C)c3)sc3c2CCCC3)cc1	75% (inactive)
Cc1cccc(NC(=O)c2ccc(N(Cc3ccccc3)S(C)(=O)=O)cc2)c1	48% (active)
CCc1ccccc1N(CC)C(=O)c1cc2c(s1)-c1ccccc1OC2	-5% (active)
COc1ccccc1-c1nn(CCC(=O)Nc2cccc(C(C)=O)c2)c2nc(C)cc(C)c12	69% (inactive)
Cc1ccc(-c2ccc(=O)n(CC(=O)NCCc3ccc(Cl)cc3)n2)cc1	69% (inactive)
CCCCCC[N+]1(CCO)CCOCC1	81% (inactive)
COc1ccc(-c2ccc(CCC(=O)O)n2CC(=O)Nc2cccc(Cl)c2C)cc1	46% (inactive)
COc1cc2c(cc1OC)C(CC(=O)Nc1ccccc1)C(=O)NN=C2C (stereo not drawn)	103% (inactive)
O=C(CCn1nc(-c2ccccc2)c2ccccc2c1=O)Nc1ccccc1	69% (inactive)
COC(=O)c1ccccc1NC(=O)C1=C(C)C(=O)OC12CCC(C)CC2 (stereo not drawn)	-23% (active)
